# Measurements: the supplement of paper PMC3545927
# This is one part of the list. How many sequences the whole screen found active is unknown.
# B1: FS-2672 (peptide)
# chain: CARGKRSPKSAGNASASA
# B2: FS-3188 (peptide)
# chain: CARGKRLDGPAGNASASA
# B3: FS-1951 (peptide)
# chain: CARGKRSAGPAGNASASA
# B4: FS-2934 (peptide)
# chain: CARGKRFSQSAGNASASA
# B5: FS-3250 (peptide)
# chain: CARGQRSVKAAGNASASA
# B6: FS-2333 (peptide)
# chain: CARGKRSCHAAGNASASA
# B7: FS-2932 (peptide)
# chain: CARGIRPVGRAGNASASA
# B8: FS-83 (peptide)
# chain: CARGSRFSKSAGNASASA
# B9: HC2472 (peptide)
# chain: CAETPCSAHLAGNASASA
# B10: HC526 (peptide)
# chain: CAVCSCLWMMAGNASASA
# B11: FS-2492 (peptide)
# chain: CARHRRVNGTAGNASASA
# B12: FS-1717 (peptide)
# chain: CARHRRSLRLAGNASASA
# B13: FS-2560 (peptide)
# chain: CARKKKLVSTAGNASASA
# B14: FS-3256 (peptide)
# chain: CARHRRLLSIAGNASASA
# B15: FS-2943 (peptide)
# chain: CARHRRALDTAGNASASA
# B16: FS-2155 (peptide)
# chain: CARKKRNGLTAGNASASA
# B17: FS-2556 (peptide)
# chain: CARHRRYKALAGNASASA
# B18: FS-2946 (peptide)
# chain: CARHRRMLTPAGNASASA
# B19: FS-2145 (peptide)
# chain: CARHRRGQETAGNASASA
# B20: FS-2423 (peptide)
# chain: CARKKKTEGTAGNASASA
# B21: FS-2146 (peptide)
# chain: CARHRRRGSPAGNASASA
# B22: HC1700 (peptide)
# chain: CAMCECSQHLAGNASASA
# B23: HC1596 (peptide)
# chain: CACYSIEPLDAGNASASA
# B24: HC243 (peptide)
# chain: CAATGNLPGCAGNASASA
# B25: FS-2435 (peptide)
# chain: CARNQRIVQLAGNASASA
# B26: FS-2691 (peptide)
# chain: CARKKRALDAAGNASASA
# B27: HC563 (peptide)
# chain: CAQRAYALDTAGNASASA
# B28: FS-2561 (peptide)
# chain: CARKKRALDTAGNASASA
# B29: HC1162 (peptide)
# chain: CALPGIPFVSAGNASASA
# B30: FS-621 (peptide)
# chain: CAQASRTRRNAGNASASA
# B31: FS-512 (peptide)
# chain: CATYQRHYRNAGNASASA
# B32: FS-1219 (peptide)
# chain: CAKKQRSRRNAGNASASA
# B33: HC162 (peptide)
# chain: CATNPKPQKKAGNASASA
# B34: HC2483 (peptide)
# chain: CASAPCSAHLAGNASASA
# B35: HC283 (peptide)
# chain: CATVATRDGKAGNASASA
# B36: FS-2445 (peptide)
# chain: CARQPRKQGGAGNASASA
# B37: FS-1847 (peptide)
# chain: CANFKRSVASAGNASASA
# B38: FS-2668 (peptide)
# chain: CARFSRTVQDAGNASASA
# B39: FS-2088 (peptide)
# chain: CARSKRTEQDAGNASASA
# B40: FS-1820 (peptide)
# chain: CARFFRSACSAGNASASA
# B41: FS-2901 (peptide)
# chain: CARDERSWFRAGNASASA
# B42: FS-2415 (peptide)
# chain: CARFLRSKTLAGNASASA
# B43: FS-1831 (peptide)
# chain: CARMLRSVFSAGNASASA
# B44: FS-1821 (peptide)
# chain: CARFLRSVMSAGNASASA
# B45: FS-3246 (peptide)
# chain: CARFIRSVMSAGNASASA
# B46: FS-3248 (peptide)
# chain: CARFVRSVMSAGNASASA
# Target: furin, P09958
# Sequence (P09958 whole entry): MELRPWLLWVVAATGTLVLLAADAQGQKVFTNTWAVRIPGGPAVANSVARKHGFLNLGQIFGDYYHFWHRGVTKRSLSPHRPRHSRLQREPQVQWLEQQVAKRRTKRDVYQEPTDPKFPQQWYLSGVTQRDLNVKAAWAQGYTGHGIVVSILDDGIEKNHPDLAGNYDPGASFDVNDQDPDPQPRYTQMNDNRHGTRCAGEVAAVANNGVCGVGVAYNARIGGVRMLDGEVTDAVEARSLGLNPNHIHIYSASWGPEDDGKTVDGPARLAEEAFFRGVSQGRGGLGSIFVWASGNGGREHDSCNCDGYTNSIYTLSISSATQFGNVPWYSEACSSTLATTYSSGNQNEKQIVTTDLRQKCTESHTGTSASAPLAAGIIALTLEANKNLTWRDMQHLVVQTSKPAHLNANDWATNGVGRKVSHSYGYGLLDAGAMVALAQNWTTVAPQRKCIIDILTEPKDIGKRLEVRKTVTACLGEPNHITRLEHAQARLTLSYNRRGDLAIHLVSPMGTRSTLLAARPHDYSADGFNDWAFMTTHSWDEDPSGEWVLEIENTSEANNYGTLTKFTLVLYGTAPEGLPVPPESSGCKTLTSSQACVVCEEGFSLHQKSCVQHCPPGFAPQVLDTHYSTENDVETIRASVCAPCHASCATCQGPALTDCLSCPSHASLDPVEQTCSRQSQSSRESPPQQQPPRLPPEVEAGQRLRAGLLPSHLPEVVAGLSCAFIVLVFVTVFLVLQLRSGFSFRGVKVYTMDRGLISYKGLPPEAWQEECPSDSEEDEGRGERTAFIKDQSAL
# Test: furin cleavage Z-score vs untreated control; higher = more cleavage, active = 3.5 or more, inactive = 1 or less, 8 variable residues between constant flanks
# Outline: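 Furin cleavage was scored on 8-mer peptides joined to a cDNA oligonucleotide and bound to magnetic beads at the N-terminus. Digestion with purified furin (1:10 enzyme:substrate, 0.01 ml, 50 mM HEPES pH 7.5, CaCl2, NaCl) lasted 7.5, 15 or 30 min. Freed DNA was tagged with adapters by PCR, sequenced and counted; the cleavage Z-score is the lowess-adjusted log count versus furin-free reactions, scaled by median absolute deviation.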
Sequence,furin cleavage Z-score (7.5 min),furin cleavage Z-score (15 min),furin cleavage Z-score (30 min)
B1,11.3 (active),11 (active),9.78 (active)
B2,0.0707 (inactive),0.484 (inactive),-0.699 (inactive)
B3,11.6 (active),13.8 (active),9.13 (active)
B4,0.749 (inactive),2.29,2
B5,0.885 (inactive),-0.415 (inactive),1.5
B6,5.25 (active),5.05 (active),5.61 (active)
B7,-0.929 (inactive),-0.4 (inactive),0.111 (inactive)
B8,-0.0204 (inactive),-0.301 (inactive),0.871 (inactive)
B9,-0.0785 (inactive),-0.846 (inactive),-1.94 (inactive)
B10,-0.293 (inactive),-0.986 (inactive),-0.164 (inactive)
B11,0.115 (inactive),-0.477 (inactive),-0.55 (inactive)
B12,6.94 (active),6.95 (active),9.37 (active)
B13,-1.01 (inactive),-1.81 (inactive),-1.46 (inactive)
B14,-0.899 (inactive),-0.261 (inactive),-0.784 (inactive)
B15,5.7 (active),5.62 (active),5.06 (active)
B16,5.12 (active),6.11 (active),6.82 (active)
B17,-0.784 (inactive),-0.33 (inactive),3.08
B18,5.72 (active),9.34 (active),8.35 (active)
B19,0.466 (inactive),0.563 (inactive),2.26
B20,-1.18 (inactive),0.416 (inactive),0.176 (inactive)
B21,0.761 (inactive),1.81,1.39
B22,0.0737 (inactive),0.814 (inactive),-2.77 (inactive)
B23,-0.277 (inactive),-1.75 (inactive),-0.48 (inactive)

Sequence,furin cleavage Z-score (7.5 min),furin cleavage Z-score (15 min),furin cleavage Z-score (30 min)
B24,-1.92 (inactive),-0.777 (inactive),-0.233 (inactive)
B25,-2.13 (inactive),0.536 (inactive),0.203 (inactive)
B26,9.58 (active),11.5 (active),8.67 (active)
B27,-1.1 (inactive),-1.23 (inactive),-0.561 (inactive)
B28,9.66 (active),11.1 (active),10.8 (active)
B29,-1.14 (inactive),0.0847 (inactive),-1.27 (inactive)
B30,11.3 (active),14.2 (active),10.1 (active)
B31,1.23,0.916 (inactive),2.99
B32,9.72 (active),9.45 (active),8.79 (active)
B33,-1.19 (inactive),-0.825 (inactive),-2.33 (inactive)
B34,-0.101 (inactive),0.964 (inactive),0.332 (inactive)
B35,-0.692 (inactive),-1.6 (inactive),-0.623 (inactive)
B36,-0.459 (inactive),0.227 (inactive),0.306 (inactive)
B37,0.0489 (inactive),1.11,0.734 (inactive)
B38,2.27,2.81,4.69 (active)
B39,-0.228 (inactive),1.41,1.56
B40,0.97 (inactive),0.0813 (inactive),-0.895 (inactive)
B41,0.291 (inactive),-0.493 (inactive),0.641 (inactive)
B42,0.914 (inactive),1.56,0.306 (inactive)
B43,-0.826 (inactive),-0.551 (inactive),1.65
B44,1.23,4.09 (active),5.69 (active)
B45,5.54 (active),5.87 (active),8.7 (active)
B46,4.15 (active),5.68 (active),5.23 (active)
